High-throughput results as filed in PubChem.
SARS PLpro yeast: SARS-CoV PLP inhibition in yeast | S. cerevisiae expressing SARS-CoV PLpro, growth rescue | Potency, µM (series often up to 32.9 µM), without a hit: at the highest dose activity, positive = growth rescue, hits mostly activators | actives 0.19% (n = 330,000) | AID 485353; further: potency means the concentration at half of the fitted maximal effect; 0% is about no effect; nearly all actives have a fitted effect of over 55% in size
NS1 inh: inhibitors of influenza NS1 protein function; Potency, µM (titrated, usually from 46.1 µM), for inactives: at the highest dose activity, positive = more growth; actives 0.4% (n = 270,000); further: potency means the concentration at half of the fitted maximal effect; actives are rising curves; nearly all actives have a fitted effect of over 50% in size
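Read-out: OD600 growth recovery of NS1-expressing budding yeast. Cells grown overnight at 30C in -URA glucose medium, washed, resuspended and diluted 1:100 in 2% galactose assay medium, pH 6.0. Same strain lacking NS1 served as positive control.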
Cycloheximide cs: counter-screen hit for Shiga toxin inhibitors, cycloheximide; cell reporter, cycloheximide protein synthesis inhibition counterscreen; max response, %; actives 12% (n = 300,000); in the data active means max response mostly above about 13%, no sharp cut-off; inactive means mostly below about 14%; further: read at 38.3 µM for the half of the compounds with a filed dose; 0% is about no effect
Shiga inhibitor: Shiga toxin inhibition | inhibition, % at 38.7 µM | Vero cells, Shiga toxin protein synthesis inhibition reporter | actives 9.2% (n = 290,000); in the data active means inhibition mostly above about 28%, no sharp cut-off; inactive means mostly below about 43%; further: 0% is about no effect
Pf growth 96h: P. falciparum growth inhibition at 96 hour, primary screen for plastid delayed-death inhibitors | P. falciparum luciferase reporter growth, 96 h | Potency, µM (top dose mostly 28.7 µM), for the others: top-dose activity change, negative = inhibition, hits mostly inhibitors | actives 6.9% (n = 320,000) | AID 504834; active means well fitted inhibition curve with a large enough effect; inconclusive means small, poorly fitted or top-dose-only effect, or another doubt; inactive means no such curve, though single readings can be large or run the other way; further: potency means the concentration at half of the fitted maximal effect; on the % scale 0 is the no-effect control and ±100 the full control effect
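Two-generation exposure (96 h) targets delayed-death phenotype. Reporter parasites carrying integrated firefly luciferase, in red cells at 2% hematocrit and 0.05% parasitemia final, kept at 37 C, 5% CO2; luminescence loss indicates inhibition.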
Pf growth 48h: P. falciparum growth inhibition at 48 hours (one generation). P. falciparum luciferase growth in erythrocytes, 48 h. actives 5.9% (n = 310,000). Potency, µM (highest dose often 28.7 µM), for the others: at the top dose activity change, negative = inhibition, most hits filed as inhibitors; active means well fitted inhibition curve with a large enough effect; inconclusive means small, poorly fitted or top-dose-only effect, or another doubt; inactive means no such curve, though single readings can be large or run the other way; further: potency means the concentration at half of the fitted maximal effect; on the % scale 0 is the no-effect control and ±100 the full control effect
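Firefly luciferase activity from engineered P. falciparum reports growth; inhibitors lower the luminescent signal. Cultures contained 2% hematocrit erythrocytes at 0.1% final parasitemia.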
An asterisk follows results filed as active; i = inactive; ? = inconclusive; / = no result shown; [ ] = dose if it differs, or a comment. A selection: hits, their analogues and other compounds. The true share with any hit is near 21%. Unless noted, the call rests on the fitted dose curve.

SMILES	SARS PLpro yeast	NS1 inh	Cycloheximide cs	Shiga inhibitor	Pf growth 96h	Pf growth 48h
Cc1ccc(NC(=O)Cc2ccccc2)cc1S(=O)(=O)N1CCOCC1	-1%	/	/	/	/	/
CCOC(=O)c1c(NC(=S)Nc2ccccc2)sc2c1CC(C)(C)SC2	0%	28%	7	10	-24%	-3%
COc1ccc(-n2nc(C(=O)NCC(=O)NCCC3=CCCCC3)c3ccccc3c2=O)cc1OC	1%	15%	-2	-10	9.3µM*	?
CCOC(=O)C1(Cc2ccccc2C)CCCN(C(=O)COC)C1 (stereo not drawn)	-5%	1%	23*	41*	?	-6%
CSc1nnc(NC(=O)c2ccc(S(=O)(=O)N(C)C)cc2)s1	-3%	/	25*	28*	235%	469%
CCOC(=O)N1CCN(CC(=O)N2c3ccccc3CCc3ccccc32)CC1	0%	/	-2	14	?	5%[5.75 µM]
Cc1cc(C)n(-c2ncc(C#N)cn2)n1	1%	3%	2	-5	36%	15%
Cn1c2ccsc2c2cnn(Cc3ccccc3F)c(=O)c21	/	/	4	59	/	/
CCOC(=O)NC(=O)c1cn(C(CC)CO)c(=O)[nH]c1=O (stereo not drawn)	-19%	24%	-4	-18	?	32%
CCN(CC)CCCNc1oc(-c2cccc(Cl)c2)nc1C#N	2%	-11%	-1	-8	-10%	?
Cc1nn(-c2ccccc2)c(Cl)c1/C=N/NC(=O)c1[nH]ncc1Br	-4%	-8%	29*	45*	32%	16%
COc1cc(C(=O)N(C)C2CCCN(Cc3ccccc3F)C2)cc(OC)c1OC (stereo not drawn)	2%	19%	-4	-8	?	-16%
CCOP(=O)(c1ccccc1)C(O)c1ccc(F)cc1 (stereo not drawn)	19%	4%	-2	-5	7.4µM*	-5%
CC(C)c1ccc(NC(=O)Cn2c(=O)oc3ccccc32)cc1	1%	-4%	24	32*	218%	-25%
COc1cc(OC)c(/C=N/N2CCN(c3ccccc3OC)CC2)c(OC)c1	-14%	-14%	24*	65*	?	-16%
Cc1ccccc1NC(=O)c1cccc(N2C(=O)C3C4CC(C(Br)C4Br)C3C2=O)c1 (stereo not drawn)	2%	18%	-1	-10	9.3µM*	-25%
O=C(Nc1ccccc1)c1cccc(N2C(=O)C3C4C=CC(C5CC45)C3C2=O)c1 (stereo not drawn)	-2%	12%	3	8	?	-20%
CN(Cc1nc(CCc2ccccc2)no1)Cc1cccs1	1%	-4%	16*	25	?	-4%
O=C(Cn1cc(C(=O)C2CC2)c2ccccc21)NCC1CCCO1 (stereo not drawn)	6%	4%	1	-10	?	-4%
S=c1[nH]nc(C2CCCCC2)n1/N=C/c1cccc(Cl)c1Cl	-4%	4%	-1	-9	-1%	-21%
CCOC(=O)N1CCN(C(=O)CCS(=O)(=O)c2ccc3c(c2)CCN3C(=O)CC)CC1	-3%	5%	4	-6	-23%	-16%
COc1cc(Br)cc2cc(C(=O)N3CCOCC3)c(=O)oc12	3%	20%	1	-12	3.3µM*	39%
CCCCN1C(=O)C(=O)N(CC(=O)Nc2cc(S(=O)(=O)N(C)C)ccc2C)C1=O	-6%	/	/	/	16%	-23%
Cn1cc(Br)c(C(=O)NNC(=O)c2ccc(Cl)cc2)n1	-5%	-8%	39*	35	-1%	73%
c1ccc(NCc2nc(-c3ccccc3)no2)cc1	-1%	-25%	56*	155*	/	105%
SMILES	SARS PLpro yeast	NS1 inh	Cycloheximide cs	Shiga inhibitor	Pf growth 96h	Pf growth 48h
COc1ccc(CCNC2=CC(=O)N(c3ccc(F)cc3)C2=O)cc1	-1%	/	6	-6	3.3µM*	1%
CN(/N=C/c1cccnc1)c1cnc2ccccc2n1	-6%	/	47*	64*	-8%	295%
NC(C(=O)O)C1CC(Cl)=NO1 (stereo not drawn)	3%	11%	-4	-11	3.3µM*	?
CC1(C)CC(NC(=O)C2CCC(=O)N(Cc3ccccc3F)C2)CC(C)(C)C1 (stereo not drawn)	-4%	-3%	26*	58*	-22%	?
O=c1[nH]c(=O)n(-c2ccccc2F)c(O)c1/C=C1\C=Nc2ccccc21	-1%	5%	6.6*	20	4%	-8%[0.00184 µM]
COc1ccc(C2C3=C(CCCC3=O)Nc3ccc4ncccc4c32)cc1OC (stereo not drawn)	0%	/	35*	38	0.29µM*	-27%
CCOC(=O)c1nc(NCc2ccccc2F)c2ccccc2n1	0%	-7%	2	-3	?	?
CCOC(=O)c1[nH]c2ccc(OCC)cc2c1NC(=O)CN1CCC2(CC1)OCCO2	0%	-19%	9	13	/	?
CN(C)c1ccc(C=C(c2nnnn2-c2ccccc2)c2nnnn2-c2ccccc2)cc1	-14%	4%	-2	-14	i	9.3µM*
O=C(Nc1nc2c(s1)CN(Cc1ccccc1)CC2)C1CCCC1	-1%	/	23*	28	?	?
COc1ccc(-n2ccc3ccccc32)cc1	0%	-2%	25*	32	33%	42%
CCOC(=O)/C=C/C(=O)Nc1cccc([N+](=O)[O-])c1	-110%	-51%	38*	49	2%	0%
CC(C)CN(C(=O)CN1CCN(c2ccc([N+](=O)[O-])cc2)CC1)c1c(N)n(CC(C)C)c(=O)[nH]c1=O	0%	/	-1	-4	?	-18%
COCCCN(C(=O)CSCc1c(C)noc1C)c1c(N)n(Cc2ccccc2)c(=O)[nH]c1=O	3%	/	/	/	?	-4%
Cc1ccc(C2CC(c3cccs3)=NN2C(=O)CSC2=NN3CCCC(=O)N=C3S2)cc1 (stereo not drawn)	-6%	15%	0	17	1µM*	9.3µM*
Cc1cccc2nc3c(nc12)-c1ccccc1C3=O	-1%	-51%	15	17	6%	42%
CC(C)OCCCNC(=O)c1ccc(NC(=O)C2CCCO2)cc1 (stereo not drawn)	-2%	2%	8	-5	?	16%
